{"source": "PubChem BioAssay", "note": "A number with no mark means an inactive call. Activity calls are given as the source filed them.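 Rule for the calls, unless noted: active = mean inhibition over 43.08%, the solvent-only control mean plus 3 SD; inactive = the rest.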", "data": [{"biological_target": "Nuclear receptor coactivator 3 (Homo sapiens) (UniProt Q9Y6Q9)", "sequence (Q9Y6Q9 whole entry, looked up, the tested form may be a part)": "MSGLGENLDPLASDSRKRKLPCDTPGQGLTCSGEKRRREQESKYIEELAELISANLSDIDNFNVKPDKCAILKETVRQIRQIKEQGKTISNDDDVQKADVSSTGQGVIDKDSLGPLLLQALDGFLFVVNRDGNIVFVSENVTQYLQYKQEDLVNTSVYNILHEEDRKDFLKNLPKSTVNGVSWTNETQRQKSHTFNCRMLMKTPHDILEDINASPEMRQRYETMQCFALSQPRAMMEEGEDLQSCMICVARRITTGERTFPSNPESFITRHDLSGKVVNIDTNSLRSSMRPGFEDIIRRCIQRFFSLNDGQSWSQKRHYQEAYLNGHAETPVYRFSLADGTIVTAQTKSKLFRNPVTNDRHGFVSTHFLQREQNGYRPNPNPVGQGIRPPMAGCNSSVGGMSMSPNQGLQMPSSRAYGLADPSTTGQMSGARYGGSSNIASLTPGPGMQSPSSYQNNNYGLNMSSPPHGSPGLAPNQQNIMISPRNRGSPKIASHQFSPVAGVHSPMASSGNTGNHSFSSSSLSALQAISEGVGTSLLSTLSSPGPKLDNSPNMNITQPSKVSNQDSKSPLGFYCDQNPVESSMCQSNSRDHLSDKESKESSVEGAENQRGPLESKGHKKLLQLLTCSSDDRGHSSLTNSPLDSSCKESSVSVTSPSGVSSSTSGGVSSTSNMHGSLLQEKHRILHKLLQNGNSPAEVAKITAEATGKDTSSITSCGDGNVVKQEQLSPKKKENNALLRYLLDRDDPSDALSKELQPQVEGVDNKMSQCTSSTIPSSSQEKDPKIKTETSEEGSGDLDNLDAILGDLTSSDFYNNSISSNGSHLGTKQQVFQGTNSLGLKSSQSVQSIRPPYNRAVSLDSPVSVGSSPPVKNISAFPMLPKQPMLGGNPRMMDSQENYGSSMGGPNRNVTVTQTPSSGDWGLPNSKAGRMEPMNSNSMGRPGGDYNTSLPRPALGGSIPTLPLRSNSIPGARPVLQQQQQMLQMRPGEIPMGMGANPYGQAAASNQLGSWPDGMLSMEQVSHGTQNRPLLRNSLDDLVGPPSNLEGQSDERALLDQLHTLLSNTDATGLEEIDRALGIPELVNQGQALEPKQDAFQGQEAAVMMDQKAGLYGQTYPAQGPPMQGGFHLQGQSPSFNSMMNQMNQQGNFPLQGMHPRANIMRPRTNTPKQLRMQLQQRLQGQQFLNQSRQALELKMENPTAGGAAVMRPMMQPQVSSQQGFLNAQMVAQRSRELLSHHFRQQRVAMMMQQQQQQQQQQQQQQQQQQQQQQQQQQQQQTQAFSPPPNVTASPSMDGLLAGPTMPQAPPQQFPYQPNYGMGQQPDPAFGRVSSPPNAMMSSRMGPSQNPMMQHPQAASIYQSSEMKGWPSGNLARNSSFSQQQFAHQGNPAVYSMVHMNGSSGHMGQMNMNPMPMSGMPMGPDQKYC", "assay": "SRC3 coactivator transcriptional activity inhibitors, confirmation, cell-based, luminescence, quadruplicate (AID 588792);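 note: 0% = DMSO treated cells and 100% = gossypol at 36 µM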", "details": "HEK293 GAL4-SRC3 luciferase reporter, at 3.6 µM, active compounds read high", "values": [{"smiles": "COC(=O)c1cc(Cl)cc(Cl)c1OS(=O)(=O)N(C)C", "inhibition": "-11.6%"}, {"smiles": "CC1Sc2ccc(Cl)cc2-c2nc(N)ncc21", "note": "(stereo not given)", "inhibition": "43.9% (active)"}, {"smiles": "NC(=O)c1cc(Sc2ccccc2)nc2ccccc12", "inhibition": "38%"}, {"smiles": "NNC(=O)C(=O)Nc1ccc(O)cc1", "inhibition": "2.12%"}, {"smiles": "Cc1ccc(CNc2ncnc3ccc(-c4ccoc4C)cc23)o1", "inhibition": "58.8% (active)"}, {"smiles": "O=C(CCl)N1N=C(c2ccco2)CC1c1cccs1", "note": "(stereo not given)", "inhibition": "55.1% (active)"}, {"smiles": "COc1ccc(-c2nsc3c(N4CCCCC4)ncnc23)cc1", "inhibition": "32.4%"}, {"smiles": "CCN1/C(=C/c2ccc3cc(C)cc(C)c3[n+]2CC)Sc2cc(C)ccc21", "inhibition": "39.4%"}, {"smiles": "O=C(NCc1ccc(Cl)cc1)c1csc(-c2cccnc2)n1", "inhibition": "13.6%"}, {"smiles": "CC(=O)Nc1ccc(SCC(=O)c2cc(C)n(-c3ccccc3)c2C)cc1", "inhibition": "30.3%"}, {"smiles": "O=C(Nc1ccc([N+](=O)[O-])cc1)Nc1ccc(OC(F)F)c(Cl)c1", "inhibition": "22.9%"}, {"smiles": "NC(=O)C(C(=O)/C=C/c1ccc(Cl)cc1)=C1SCCS1", "inhibition": "29.4%"}, {"smiles": "Cc1cc(C(=O)NNc2ccc(F)cc2)no1", "inhibition": "9%"}, {"smiles": "COc1cc(/C=C2\\CC(C(C)(C)C)C/C(=C\\c3cc(OC)c(OC)c(OC)c3)C2=O)cc(OC)c1OC", "note": "(stereo not given)", "inhibition": "58.4% (active)"}, {"smiles": "Cc1ccc(S(=O)(=O)NC(CC(C)C)C(=O)NCC(c2ccco2)N2CCCCC2)cc1", "note": "(stereo not given)", "inhibition": "27%"}, {"smiles": "O=[N+]([O-])c1cccc2c1ccc1ncccc12", "inhibition": "33%"}, {"smiles": "O=C(Nc1ccc(S(=O)(=O)N2CCCCC2)cc1)c1ccc(CN2CCOCC2)cc1", "inhibition": "15.9%"}, {"smiles": "CCOC(=O)c1c(C)c2c(=O)[nH]cnc2n1-c1ccccc1", "inhibition": "51.5% (active)"}, {"smiles": "CC(C)n1cc(/C=C/c2cc[n+](C)cc2)c2ccccc21", "inhibition": "14%"}, {"smiles": "Cc1cc(=O)[nH]c(NN=Cc2cc(Br)ccc2O)n1", "inhibition": "76.2% (active)"}, {"smiles": "CC(C)n1c(-c2cccnc2)nc2cnccc21", "inhibition": "29.8%"}, {"smiles": "O=C(NCc1ccccc1)c1csc(-c2cccnc2)n1", "inhibition": "54.8% (active)"}, {"smiles": "c1ccc(-c2noc(-c3ccc4c(c3)OCO4)n2)nc1", "inhibition": "17.6%"}, {"smiles": "CCN(CC)c1ccc(/C=N/NC(=O)CNC(=O)C2COc3ccccc3O2)c(O)c1", "note": "(stereo not given)", "inhibition": "24.4%"}, {"smiles": "O=C(Nc1ccc(Cn2cccn2)cc1)c1ccc(COc2cccc(Br)c2)cc1", "inhibition": "1.93%"}, {"smiles": "O=C(NC(=S)/C(=C1\\CCCCCN1)[N+](=O)[O-])c1ccccc1", "inhibition": "32.1%"}, {"smiles": "NNC(=O)c1cnn(Cc2ccccc2)c1N", "inhibition": "-5.29%"}, {"smiles": "O=C(Nc1nc(-c2ccc(S(=O)(=O)N3CCCC3)cc2)cs1)C1COc2ccccc2O1", "note": "(stereo not given)", "inhibition": "7.31%"}, {"smiles": "CN(Cc1ccccc1)c1ncnc(N)c1[N+](=O)[O-]", "inhibition": "41.4%"}, {"smiles": "O=c1cccc2c1c1cc[nH]c3ccc(=O)n2c31", "inhibition": "43%"}, {"smiles": "COc1ccc2c(c1OC)C(=O)N1c3ccccc3C(=O)N(c3ccccc3)C21", "note": "(stereo not given)", "inhibition": "17.1%"}, {"smiles": "CC(=O)NS(=O)(=O)c1ccc(NC(=O)/C=C/c2cn(-c3ccccc3)nc2-c2ccccc2)cc1", "inhibition": "-12.7%"}, {"smiles": "Cc1ccc(-c2nnn(CC(=O)N(Cc3cccs3)C(C(=O)NC3CCCC3)c3ccncc3)n2)cc1", "note": "(stereo not given)", "inhibition": "58.2% (active)"}, {"smiles": "COC(=O)c1ccc2nc(Nc3nc4ccc(F)cc4s3)sc2c1", "inhibition": "21.2%"}, {"smiles": "N=c1c2c(-c3ccccc3)c(-c3ccccc3)n(Cc3ccccc3)c2ncn1CCCn1ccnc1", "inhibition": "26.8%"}, {"smiles": "COc1ccc(Cc2nnc(SCc3ccc([N+](=O)[O-])cc3)o2)cc1", "inhibition": "26.2%"}, {"smiles": "CCCCCCCCCCCCCCCCCCNc1ccn(C2OC(COP(=O)(O)OCC3OC(n4cc(F)c(=O)[nH]c4=O)CC3O)C(O)C2O)c(=O)n1", "note": "(stereo not given)", "inhibition": "52.3% (active)"}, {"smiles": "C[n+]1c2n(c3ccccc31)N=C(c1ccc(Br)cc1)CS2", "inhibition": "15.5%"}, {"smiles": "Cc1cc(=O)[nH]c(Nc2cccc(Br)c2)n1", "inhibition": "22.7%"}, {"smiles": "Cc1cc(C)c2nc3nc(C)c(C)cc3c(N)c2c1", "inhibition": "13.7%"}]}, {"tested_on": "transactivating tegument protein VP16 (Human herpesvirus 1), Gal4-VP16 luciferase reporter", "assay": "VP16 transactivation inhibitors, counter-screen for SRC3 inhibitor project, cell-based, luminescence, high throughput (AID 588794; in the data active = inhibition above about 30%)", "details": "mammalian cells, VP16-driven luciferase reporter luminescence; at 3.6 µM; active compounds read high", "values": [{"smiles": "COC(=O)c1cc(Cl)cc(Cl)c1OS(=O)(=O)N(C)C", "inhibition": "-46.8%"}, {"smiles": "CC1Sc2ccc(Cl)cc2-c2nc(N)ncc21", "note": "(stereo not given)", "inhibition": "32.3% (active)"}, {"smiles": "NC(=O)c1cc(Sc2ccccc2)nc2ccccc12", "inhibition": "16.6%"}, {"smiles": "NNC(=O)C(=O)Nc1ccc(O)cc1", "inhibition": "8.64%"}, {"smiles": "Cc1ccc(CNc2ncnc3ccc(-c4ccoc4C)cc23)o1", "inhibition": "52% (active)"}, {"smiles": "O=C(CCl)N1N=C(c2ccco2)CC1c1cccs1", "note": "(stereo not given)", "inhibition": "31.6% (active)"}, {"smiles": "COc1ccc(-c2nsc3c(N4CCCCC4)ncnc23)cc1", "inhibition": "20.4%"}, {"smiles": "CCN1/C(=C/c2ccc3cc(C)cc(C)c3[n+]2CC)Sc2cc(C)ccc21", "inhibition": "66.3% (active)"}, {"smiles": "O=C(NCc1ccc(Cl)cc1)c1csc(-c2cccnc2)n1", "inhibition": "16.3%"}, {"smiles": "CC(=O)Nc1ccc(SCC(=O)c2cc(C)n(-c3ccccc3)c2C)cc1", "inhibition": "19.6%"}, {"smiles": "O=C(Nc1ccc([N+](=O)[O-])cc1)Nc1ccc(OC(F)F)c(Cl)c1", "inhibition": "32.5% (active)"}, {"smiles": "NC(=O)C(C(=O)/C=C/c1ccc(Cl)cc1)=C1SCCS1", "inhibition": "36.6% (active)"}, {"smiles": "Cc1cc(C(=O)NNc2ccc(F)cc2)no1", "inhibition": "7.33%"}, {"smiles": "COc1cc(/C=C2\\CC(C(C)(C)C)C/C(=C\\c3cc(OC)c(OC)c(OC)c3)C2=O)cc(OC)c1OC", "note": "(stereo not given)", "inhibition": "19.3%"}, {"smiles": "Cc1ccc(S(=O)(=O)NC(CC(C)C)C(=O)NCC(c2ccco2)N2CCCCC2)cc1", "note": "(stereo not given)", "inhibition": "2.93%"}, {"smiles": "O=[N+]([O-])c1cccc2c1ccc1ncccc12", "inhibition": "11.7%"}, {"smiles": "O=C(Nc1ccc(S(=O)(=O)N2CCCCC2)cc1)c1ccc(CN2CCOCC2)cc1", "inhibition": "46% (active)"}, {"smiles": "CCOC(=O)c1c(C)c2c(=O)[nH]cnc2n1-c1ccccc1", "inhibition": "36.8% (active)"}, {"smiles": "CC(C)n1cc(/C=C/c2cc[n+](C)cc2)c2ccccc21", "inhibition": "21%"}, {"smiles": "Cc1cc(=O)[nH]c(NN=Cc2cc(Br)ccc2O)n1", "inhibition": "64% (active)"}, {"smiles": "CC(C)n1c(-c2cccnc2)nc2cnccc21", "inhibition": "26.9%"}, {"smiles": "O=C(NCc1ccccc1)c1csc(-c2cccnc2)n1", "inhibition": "30.8% (active)"}, {"smiles": "c1ccc(-c2noc(-c3ccc4c(c3)OCO4)n2)nc1", "inhibition": "7.86%"}, {"smiles": "CCN(CC)c1ccc(/C=N/NC(=O)CNC(=O)C2COc3ccccc3O2)c(O)c1", "note": "(stereo not given)", "inhibition": "17.7%"}, {"smiles": "O=C(Nc1ccc(Cn2cccn2)cc1)c1ccc(COc2cccc(Br)c2)cc1", "inhibition": "42.6% (active)"}, {"smiles": "O=C(NC(=S)/C(=C1\\CCCCCN1)[N+](=O)[O-])c1ccccc1", "inhibition": "9.73%"}, {"smiles": "NNC(=O)c1cnn(Cc2ccccc2)c1N", "inhibition": "2.66%"}, {"smiles": "O=C(Nc1nc(-c2ccc(S(=O)(=O)N3CCCC3)cc2)cs1)C1COc2ccccc2O1", "note": "(stereo not given)", "inhibition": "-0.16%"}, {"smiles": "CN(Cc1ccccc1)c1ncnc(N)c1[N+](=O)[O-]", "inhibition": "34.3% (active)"}, {"smiles": "O=c1cccc2c1c1cc[nH]c3ccc(=O)n2c31", "inhibition": "32.9% (active)"}, {"smiles": "COc1ccc2c(c1OC)C(=O)N1c3ccccc3C(=O)N(c3ccccc3)C21", "note": "(stereo not given)", "inhibition": "8.85%"}, {"smiles": "CC(=O)NS(=O)(=O)c1ccc(NC(=O)/C=C/c2cn(-c3ccccc3)nc2-c2ccccc2)cc1", "inhibition": "0.43%"}, {"smiles": "Cc1ccc(-c2nnn(CC(=O)N(Cc3cccs3)C(C(=O)NC3CCCC3)c3ccncc3)n2)cc1", "note": "(stereo not given)", "inhibition": "35.2% (active)"}, {"smiles": "COC(=O)c1ccc2nc(Nc3nc4ccc(F)cc4s3)sc2c1", "inhibition": "3.83%"}, {"smiles": "N=c1c2c(-c3ccccc3)c(-c3ccccc3)n(Cc3ccccc3)c2ncn1CCCn1ccnc1", "inhibition": "62.5% (active)"}, {"smiles": "COc1ccc(Cc2nnc(SCc3ccc([N+](=O)[O-])cc3)o2)cc1", "inhibition": "15.8%"}, {"smiles": "CCCCCCCCCCCCCCCCCCNc1ccn(C2OC(COP(=O)(O)OCC3OC(n4cc(F)c(=O)[nH]c4=O)CC3O)C(O)C2O)c(=O)n1", "note": "(stereo not given)", "inhibition": "38.7% (active)"}, {"smiles": "C[n+]1c2n(c3ccccc31)N=C(c1ccc(Br)cc1)CS2", "inhibition": "24.7%"}, {"smiles": "Cc1cc(=O)[nH]c(Nc2cccc(Br)c2)n1", "inhibition": "23.7%"}, {"smiles": "Cc1cc(C)c2nc3nc(C)c(C)cc3c(N)c2c1", "inhibition": "49.7% (active)"}]}]}
